From ChEMBL document CHEMBL1961873, “Compounds: GSK PKIS; Assays: Nanosyn kinase panel” (2012)

target: RAF proto-oncogene serine/threonine-protein kinase (Homo sapiens) (UniProt P04049); conditions: at 1 µM;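 note: values are the mean percent inhibition of CRAF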
Sequence (P04049 whole entry): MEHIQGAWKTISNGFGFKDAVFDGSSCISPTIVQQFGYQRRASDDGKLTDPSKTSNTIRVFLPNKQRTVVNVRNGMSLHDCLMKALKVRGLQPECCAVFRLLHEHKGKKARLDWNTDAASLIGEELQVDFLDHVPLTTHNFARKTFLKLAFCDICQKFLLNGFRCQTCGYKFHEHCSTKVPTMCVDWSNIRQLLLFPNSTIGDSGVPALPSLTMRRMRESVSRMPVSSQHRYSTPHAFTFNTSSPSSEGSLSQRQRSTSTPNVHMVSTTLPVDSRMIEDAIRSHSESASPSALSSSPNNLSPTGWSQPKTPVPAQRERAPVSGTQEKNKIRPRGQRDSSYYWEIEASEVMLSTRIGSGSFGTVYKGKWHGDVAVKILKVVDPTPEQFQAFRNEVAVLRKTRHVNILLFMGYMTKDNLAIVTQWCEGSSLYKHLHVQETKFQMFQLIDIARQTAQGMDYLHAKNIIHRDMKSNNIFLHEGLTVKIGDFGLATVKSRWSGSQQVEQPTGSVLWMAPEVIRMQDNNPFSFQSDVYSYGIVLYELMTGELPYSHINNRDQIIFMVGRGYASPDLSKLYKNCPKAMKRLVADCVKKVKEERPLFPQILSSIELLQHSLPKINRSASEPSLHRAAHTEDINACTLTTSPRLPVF

| Structure (SMILES) | inhibition |
| --- | --- |
| O=C(O[C@H]1CN[C@H](C#Cc2cc3ncnc(Nc4ccc(Cc5ccccc5)cc4)c3s2)C1)N1CCOCC1 | 0.23% |
| O=S(=O)(CCNCc1ccc(-c2ccc3ncnc(Nc4ccc(OCc5cccc(F)c5)c(Cl)c4)c3c2)o1)c1ccccc1 | 1.37% |
| Cc1cccc(Nc2ncc(-c3ccccc3)o2)c1 | -2.34% |
| CC(=O)Nc1cccc(C#Cc2cncnc2Nc2ccc(OCc3cccc(F)c3)c(Cl)c2)c1 | 1.55% |
| CCCN(CCS(C)(=O)=O)Cc1ccc(-c2ccc3ncnc(Nc4ccc(OCc5cccc(F)c5)c(Cl)c4)c3c2)o1 | -0.27% |
| CCn1cc(-c2ccnc3[nH]ccc23)c(-c2cccc(NC(=O)Nc3ccc(OCc4ccccc4)cc3)c2)n1 | -2.76% |
| CCn1c(-c2nonc2N)nc2c(C#CC(C)(C)O)ncc(OC3CCNCC3)c21 | 1.95% |
| CCn1c(-c2nonc2N)nc2c(C#CC(C)(C)O)nc(OC[C@H](N)c3ccccc3)cc21 | -1.64% |
| [O-][S+]1CCN(Cc2ccc(-c3ccc4ncnc(Nc5ccc(OCc6cccc(F)c6)c(Cl)c5)c4c3)o2)CC1 | -3.13% |
| COc1ccc2[nH]c3c4[nH]c5ccc(OC)cc5c4c4c(c3c2c1)C(=O)NC4=O | -1.59% |
| CC(C)COC(=O)c1ccc2c(c1)/C(=C/Nc1ccc(S(N)(=O)=O)cc1)C(=O)N2 | 0.2% |
| N#Cc1c(NC(=O)CN2CCOCC2)sc2c1CCCC2 | -1.23% |
| CC1=C(C(=O)Nc2cc(Cl)c3[nH]ncc3c2)C(c2ccc(C(F)(F)F)cc2)CC(=O)N1 (stereo not drawn) | -5.81% |
| c1ccc(-c2nc3n(c2-c2ccc4c(c2)OCO4)CCC3)nc1 | -1.34% |
| COC(=O)Nc1nc2ccc(Oc3ccc(NC(=O)Nc4cccc(Cl)c4)cc3)cc2[nH]1 | 5.38% |
| Nc1nc(-c2cccc(Cl)c2)c(-c2ccc3ncccc3n2)s1 | -0.32% |
| COc1cc(N2CCN(C(C)C)CC2)ccc1Nc1nc(Nc2ccc(F)cc2C(N)=O)c2cc[nH]c2n1 | -2.24% |
| NS(=O)(=O)c1ccc(Nc2ncc(-c3ccccc3)o2)cc1 | -4.28% |
| O=C(Nc1n[nH]c2cc(-c3ccc(F)cc3)ccc12)C1CC1 | -2.56% |
| CS(=O)(=O)CCNCc1ccc(-c2ccc3ncnc(Nc4ccc(OCc5ccccc5)c(C(F)(F)F)c4)c3c2)o1 | 0.04% |
| Nc1nc(-c2ccc(F)cc2)c(-c2ccc3ncccc3n2)s1 | -6.29% |
| CC(C)(CO)CNC(=O)c1ccc2c(c1)/C(=N/Nc1ccc(S(N)(=O)=O)cc1)C(=O)N2 | -3.84% |
| FC(F)(F)c1cccc(-c2nn3ncccc3c2-c2ccnc(Nc3ccc4c(c3)OCCO4)n2)c1 | -8.65% |
| COc1cc2c(cc1Nc1nc(Nc3ccsc3C(N)=O)c3cc[nH]c3n1)N(C(=O)CN(C)C)CCC2(C)C | -0.27% |

target: T1, Interleukin-1 receptor-associated kinase 4 (Homo sapiens) (UniProt Q9NWZ3); conditions: at 0.1 µM;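 note: reported figure is the mean inhibition of IRAK4 activity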
T1 sequence (whole entry): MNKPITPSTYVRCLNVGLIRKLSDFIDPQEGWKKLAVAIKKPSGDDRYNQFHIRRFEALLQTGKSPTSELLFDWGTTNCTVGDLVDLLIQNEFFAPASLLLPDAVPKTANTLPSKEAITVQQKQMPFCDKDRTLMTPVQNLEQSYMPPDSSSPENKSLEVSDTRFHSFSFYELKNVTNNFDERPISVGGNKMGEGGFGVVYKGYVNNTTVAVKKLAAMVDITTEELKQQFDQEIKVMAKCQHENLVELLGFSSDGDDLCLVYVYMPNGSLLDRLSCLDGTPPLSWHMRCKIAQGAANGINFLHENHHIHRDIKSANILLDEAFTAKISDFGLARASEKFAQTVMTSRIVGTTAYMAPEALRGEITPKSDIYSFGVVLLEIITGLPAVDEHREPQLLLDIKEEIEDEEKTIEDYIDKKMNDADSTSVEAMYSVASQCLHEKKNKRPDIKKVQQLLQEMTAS

| Structure (SMILES) | inhibition |
| --- | --- |
| O=C(O[C@H]1CN[C@H](C#Cc2cc3ncnc(Nc4ccc(Cc5ccccc5)cc4)c3s2)C1)N1CCOCC1 | -0.04% |
| CCNC(=O)O[C@H]1CN[C@H](C#Cc2cc3ncnc(Nc4ccc(OCc5cccc(F)c5)c(Cl)c4)c3s2)C1 | -5.34% |
| O=S(=O)(CCNCc1ccc(-c2ccc3ncnc(Nc4ccc(OCc5cccc(F)c5)c(Cl)c4)c3c2)o1)c1ccccc1 | 2.14% |
| Cc1cccc(Nc2ncc(-c3ccccc3)o2)c1 | 1.25% |
| N#Cc1c(NC(=O)c2ccc(F)cc2)sc2c1CCCC2 | 1.78% |
| NS(=O)(=O)c1ccc(N/N=C2\C(=O)Nc3ccc4ncccc4c32)cc1 | 2.94% |
| CC(=O)Nc1cccc(C#Cc2cncnc2Nc2ccc(OCc3cccc(F)c3)c(Cl)c2)c1 | -1.12% |
| COc1cccc(-n2ncc3c(N/N=C/c4ccc(F)cc4)ncnc32)c1 | -3.94% |
| CCCN(CCS(C)(=O)=O)Cc1ccc(-c2ccc3ncnc(Nc4ccc(OCc5cccc(F)c5)c(Cl)c4)c3c2)o1 | -3.12% |
| COc1cccc(-c2c[nH]c3c(N/N=C/c4ccncc4)ncnc23)c1 | -2.59% |
| CCn1cc(-c2ccnc3[nH]ccc23)c(-c2cccc(NC(=O)Nc3ccc(OCc4ccccc4)cc3)c2)n1 | -0.99% |
| Cc1ccc(O)cc1Nc1ccnc2cc(-c3ccccn3)ccc12 | -3.41% |
| CCn1c(-c2nonc2N)nc2c(C#CC(C)(C)O)ncc(OC3CCNCC3)c21 | 2.02% |
| CCn1c(-c2nonc2N)nc2c(C#CC(C)(C)O)nc(OC[C@H](N)c3ccccc3)cc21 | 1.14% |
| Cc1ccc2c(-c3ccnc(Nc4ccccc4)n3)c(-c3ccc(F)cc3)nn2n1 | -2.94% |
| [O-][S+]1CCN(Cc2ccc(-c3ccc4ncnc(Nc5ccc(OCc6cccc(F)c6)c(Cl)c5)c4c3)o2)CC1 | 1.66% |
| COc1ccc2[nH]c3c4[nH]c5ccc(OC)cc5c4c4c(c3c2c1)C(=O)NC4=O | -1.07% |

| Structure (SMILES) | inhibition |
| --- | --- |
| c1cc(-c2cnn3nc(N4CCOCC4)ccc23)nc(NC2CC2)n1 | -3.02% |
| Cc1cccc2c1NC(=O)/C2=N\Nc1ccc(S(N)(=O)=O)cc1 | -0.09% |
| CC(C)COC(=O)c1ccc2c(c1)/C(=C/Nc1ccc(S(N)(=O)=O)cc1)C(=O)N2 | 2.68% |
| N#Cc1c(NC(=O)CN2CCOCC2)sc2c1CCCC2 | 1.87% |
| CC1=C(C(=O)Nc2cc(Cl)c3[nH]ncc3c2)C(c2ccc(C(F)(F)F)cc2)CC(=O)N1 (stereo not drawn) | 2.04% |
| c1ccc(-c2nc3n(c2-c2ccc4c(c2)OCO4)CCC3)nc1 | 0.9% |
| COC(=O)Nc1nc2ccc(Oc3ccc(NC(=O)Nc4cccc(Cl)c4)cc3)cc2[nH]1 | -0.12% |
| Nc1nc(-c2cccc(Cl)c2)c(-c2ccc3ncccc3n2)s1 | 3.86% |
| COc1cc(N2CCN(C(C)C)CC2)ccc1Nc1nc(Nc2ccc(F)cc2C(N)=O)c2cc[nH]c2n1 | 0.7% |
| NS(=O)(=O)c1ccc(Nc2ncc(-c3ccccc3)o2)cc1 | -2.68% |
| COc1ccc2c(-c3ccnc(Nc4cccc(OC(F)(F)F)c4)n3)cnn2n1 | -3.64% |
| O=C(Nc1n[nH]c2cc(-c3ccc(F)cc3)ccc12)C1CC1 | 2.26% |
| CS(=O)(=O)CCNCc1ccc(-c2ccc3ncnc(Nc4ccc(OCc5ccccc5)c(C(F)(F)F)c4)c3c2)o1 | 0.72% |
| Nc1nc(-c2ccc(F)cc2)c(-c2ccc3ncccc3n2)s1 | 3.41% |
| CC(C)(CO)CNC(=O)c1ccc2c(c1)/C(=N/Nc1ccc(S(N)(=O)=O)cc1)C(=O)N2 | -1.23% |
| FC(F)(F)c1cccc(-c2nn3ncccc3c2-c2ccnc(Nc3ccc4c(c3)OCCO4)n2)c1 | 6.37% |
| COc1cc2c(cc1Nc1nc(Nc3ccsc3C(N)=O)c3cc[nH]c3n1)N(C(=O)CN(C)C)CCC2(C)C | -1.47% |
